From PubChem BioAssay AID2675 (National Center for Advancing Translational Sciences (NCATS), 2010)
The campaign covered roughly 280,000 compounds. About 100 (0.036%) were called active. Another 11% or so got no clear call; they are omitted. Calls come from the whole dose curve; as a rule, active = well fitted inhibition curve with a large enough effect in the signal ratio, with a control signal flat (not every such curve was filed as active); inconclusive = small, poorly fitted or top-dose-only effect, or effect the other way, or a change in a side signal; inactive = no such curve, though single readings can be large or run the other way; the % refers to the signal ratio. Only a selection was taken, and actives are over-represented in it overall.

molecular target: Muscleblind-like protein 1 (Homo sapiens) (UniProt Q9NR56); experiment: qHTS Assay for Inhibitors of MBNL1-poly(CUG) RNA binding; settings: TR-FRET MBNL1-His/biotin-(CUG)12 binding, 665/545 ratio; series mostly up to 57.5 µM
Sequence (Q9NR56 whole entry, looked up): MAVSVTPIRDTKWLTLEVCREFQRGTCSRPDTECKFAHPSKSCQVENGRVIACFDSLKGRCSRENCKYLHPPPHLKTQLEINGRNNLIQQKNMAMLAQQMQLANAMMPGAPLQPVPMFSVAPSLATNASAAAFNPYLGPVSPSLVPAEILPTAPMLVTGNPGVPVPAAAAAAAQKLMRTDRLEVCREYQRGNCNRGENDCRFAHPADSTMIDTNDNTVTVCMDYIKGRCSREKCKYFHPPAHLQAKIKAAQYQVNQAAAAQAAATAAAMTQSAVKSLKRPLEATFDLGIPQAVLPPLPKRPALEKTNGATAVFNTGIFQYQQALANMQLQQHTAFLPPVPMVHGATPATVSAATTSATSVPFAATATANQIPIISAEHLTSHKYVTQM
Text: NIH Chemical Genomics Center [NCGC] NIH Molecular Libraries Probe Production Centers Network [MLPCN] MLPCN Grant: R03 MH087421-01 Assay Submitter (PI): Charles Thornton NCGC Assay Overview: Expanded CTG repeats in the 3' untranslated region of the DM protein kinase (DMPK) gene causes type I myotonic dystrophy (DM1). DM1 is a multi-systemic disease with a prevalence of 1/7000. Clinical features include myotonia, progressive muscle weakness and wasting, cardiac arrhythmia, insulin resistance, hypersomnolence, cataracts, and other symptoms. The pathogenic effect of expanded CTG repeats stems from deleterious effects of the mutant transcript. CUGexp mRNA accumulates in nuclear foci and sequesters proteins of the muscleblind family, of which MBNL1 is the most common family member in skeletal muscles. The binding interaction between MBNL1 and CUGexp tracts leads to deregulation of alternative splicing and is therefore a key molecular step in the pathogenesis of DM1. To target this binding interaction, we optimized a protein-RNA binding assay in 1536-well format for identification of small molecule inhibitors of biotinylated (CUG)12 and his-tagged MBNL1 binding. Protein-RNA complex of MBNL1-His and Biotin-(CUG)12 captures the detection reagents terbium-labeled anti-His antibody and streptavidin conjugated XL665. This brings the terbium label within close proximity to XL665 to allow time-resolved fluorescence resonance energy transfer (TR-FRET). Inhibitors of MBNL1-(CUG)12 binding will disrupt TR-FRET.
NCGC Assay Protocol Summary: This is a TR-FRET binding assay with MBNL1-His and Biotin-(CUG)12 RNA. The assay uses a ratiometric measurement. In the presence of MBNL1-(CUG)12 complex, the excitation energy is transferred to the XL665 acceptor label, causing emission at 665nm, while the 545nm donor signal […]. Data were normalized to the controls for basal activity (buffer only) and 100% activity (with MBNL1-(CUG)12). […] The final titration was 92 nM to 58 uM. (3) Add 1 ul of terbium labeled anti-His antibody (0.055 ng/ul final concentration) (4) Add 1 ul of streptavidin-XL665 (5 nM final concentration) (5) Incubate 60 min at room temperature (6) Detect the assay plate in a EnVision plate reader (PerkinElmer) with Ex=340 nm, Em1=665 nm and Em2=545 nm. Keywords: mytonic dystrophy type I, DM1, muscleblind like 1, MBNL1, CUG expansion, protein-RNA binding inhibitor, high throughput screening, MLSMR, MLSCN, NIH Roadmap, qHTS and NCGC

Activity change, negative = inhibition, inactive:
Cc1cccc(C(=O)N2CCCC(Nc3ccc(C(C)C)cc3)C2)n1 (stereo not given)
CC(C)(C)c1ccc(C(=O)N2CCN(CCNC(=O)C(=O)Nc3ccc(F)cc3)CC2)cc1
CCCCc1nc2cc(C(=O)N3CCCCC3CCO)ccc2o1 (stereo not given)
Cc1sc2ncn(CC(=O)NCCCC(=O)N3CCN(c4ccccc4F)CC3)c(=O)c2c1C
Cc1cc2oc(=O)cc(CN(C)Cc3ccc(OC(F)F)cc3)c2cc1Cl
COc1cccc(CNS(=O)(=O)c2ccc3c(c2)CC(C)N3C(C)=O)c1 (stereo not given)
CC1CCCN(CCCNC(=O)CN2C(=O)COc3ccc(S(=O)(=O)N4CCOCC4)cc32)C1 (stereo not given)
COc1ccccc1NC(=O)C1CCN(C(=O)c2ccc(C(C)(C)C)cc2)CC1
O=C(Nc1ccc(F)cc1)c1ccc(S(=O)(=O)NCc2cccnc2)cc1
COc1ccc(C)cc1Nc1n[n+](-c2ccccc2)c(-c2cccc(Cl)c2Cl)s1
CCOc1ccc(N(CC(=O)NCCc2ccc(F)cc2)S(=O)(=O)c2ccccc2)cc1
COc1ccccc1CCNS(=O)(=O)c1cn(C)nc1C
COc1ccc(NC(=O)c2sc3nc(C)nc(N4CCN(c5ccccn5)CC4)c3c2C)c(OC)c1
Cc1cc(CN(C)C(=O)c2cc(COc3ccc(C)c(C)c3)on2)n[nH]1
Cc1ccc(Cn2c(=N)c(S(=O)(=O)c3ccc(C)cc3)cc3c(=O)n4ccccc4nc32)cc1
Cc1nc2nc(SCC(=O)Nc3cccc(F)c3)[nH]c2cc1Br
CCOc1c(OC)cccc1C(=O)NCC1(c2ccccc2)CCCC1
CCN(CC(=O)Nc1ccc(C)c(S(=O)(=O)N(C)C)c1)Cc1ccccc1
N#Cc1ccccc1S(=O)(=O)N1CCN(C(=O)c2cc(-c3ccccc3)nn2-c2ccccc2)CC1
Cc1ccccc1NC(=S)NC(=O)Cc1ccc(Cl)cc1
CS(=O)(=O)N(CC(=O)N1CCOCC1)c1cccc(Cl)c1Cl
CN(C)C(=O)CCC(=O)N1CCCCC1C(=O)Nc1ccc(Oc2ccccc2F)cc1 (stereo not given)
CCCCC(C(=O)NC(C)(C)C)N(Cc1ccccc1)C(=O)c1snc(C(N)=O)c1N (stereo not given)
COc1ccc(Oc2cn[nH]c2-c2ccc(OC)cc2O)cc1
O=C(NCc1ccccc1)c1onc(CSc2nc3ccccc3[nH]2)c1C(=O)NCc1ccccc1
CCOC(=O)N1CCN(Cc2nc3cc(NC(=O)CC)ccc3n2CC)CC1
CC(C)c1ccc(NC(=O)C2CCCN(S(=O)(=O)c3cccnc3)C2)cc1 (stereo not given)
Cc1ccc(S(=O)(=O)N2CCN=C2SCc2c(F)cccc2Cl)cc1
CSc1ccc(S(=O)(=O)N2CCC(C(=O)NCCc3ccccc3)CC2)cc1
CSc1ccccc1OCc1cc(C(=O)N(C)CCc2c(C)n[nH]c2C)no1
CCNC(=O)N1CCCC(C(=O)c2ccc(-c3ccccc3)cc2)C1 (stereo not given)
CC(C)C[C@@H](COc1ccccc1)N1CCN(CC(C)C)CCC1=O
CCc1ccccc1N(CC(=O)NCC1CCCO1)C(=O)CCC(=O)Nc1nccs1 (stereo not given)
CCCCC(=O)Nc1ccccc1N1CCN(c2ccc(F)cc2)CC1
CC(=O)c1cc2c(cc1NC(=O)Cn1nc(-c3ccc(F)cc3)ccc1=O)OCO2
O=C(c1ccco1)N1CCN(Cc2cccc(C(F)(F)F)c2)CC1
CN(C(=O)CN1C(=O)/C(=C/c2ccc(Cl)cc2)SC1=S)C1CCS(=O)(=O)C1 (stereo not given)
COc1ccc(OC)c(NC(=O)CN(C)CCOc2ccc(Br)cc2)c1
O=C(Nc1ccc(S(=O)(=O)N2CCCCCC2)cc1)c1c(F)cccc1F
CN(CC1CCCN(CCc2cccc(C(F)(F)F)c2)C1)C(=O)c1ccc2nc[nH]c2c1 (stereo not given)
